Peg3 prom inh = inhibitors of Peg3 promoter; HeLa PEG-Prom luciferase reporter, luminescence, overnight; inhibition, % at 20 µM; 1.7% of 360,000 active; AID 588405;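 active = inhibition of at least 50% at 20 µM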
MITF TRPM1 inh = reduces MITF-dependent TRPM1 promoter luciferase signal; 0.83% of 330,000 active; inhibition, % at 12.5 µM; AID 488899; SK-MEL-5 TRPM1 promoter luciferase, 24 h;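 active = mean inhibition across replicates of 60% or more, whatever share of single replicates reaches that level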
CF NFkB block = blocks PAF-induced NF-kB reporter in cystic fibrosis cells; inhibition, % at 5 µM; AID 588850; 0.86% of 360,000 active; KKLEB NF-kB-GFP reporter, GFP fluorescence overnight;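 active = at least 50% inhibition at 5 µM, scaled per plate between neutral and stimulator controls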;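 also: PAF is a Pseudomonas aeruginosa culture filtrate used as stimulus; plate controls were PAF-stimulated DMSO wells for no effect and unstimulated DMSO wells for full effect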
HIF-2a block = HIF-2a inhibition | 786-0 RCC cells HIF-2a reporter, luciferase luminescence, overnight | inhibition, % at 18.8 µM | 0.72% of 360,000 active | AID 624352;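 active = inhibition of the luminescence signal of 40% or more relative to plate controls, in a single-dose primary screen at 18.75 µM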
Beta2AR agonist = human beta-2 adrenergic receptor agonism by FAP; Am2.2-beta2AR cells, FAP receptor internalization, flow cytometry; response, % (test concentration not listed); P07550; 0.43% of 340,000 active;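 active = response above a set limit, near 3 SD of response in nonfluorescent compounds, cut at about 42% in these data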
Target sequence (P07550 whole entry, looked up): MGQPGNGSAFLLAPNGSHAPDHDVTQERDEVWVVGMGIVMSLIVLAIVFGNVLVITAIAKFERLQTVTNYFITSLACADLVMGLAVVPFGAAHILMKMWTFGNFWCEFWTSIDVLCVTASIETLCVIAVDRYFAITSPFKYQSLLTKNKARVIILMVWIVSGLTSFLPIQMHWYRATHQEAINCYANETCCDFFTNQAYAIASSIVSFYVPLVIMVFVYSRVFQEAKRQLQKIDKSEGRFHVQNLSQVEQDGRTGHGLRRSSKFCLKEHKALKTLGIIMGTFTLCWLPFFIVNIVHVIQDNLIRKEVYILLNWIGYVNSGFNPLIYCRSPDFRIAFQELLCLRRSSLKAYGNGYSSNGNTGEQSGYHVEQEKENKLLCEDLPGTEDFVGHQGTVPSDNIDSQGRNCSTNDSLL
KKLEB tox = CF airway cell cytotoxicity counter-screen. activity change (cytotoxicity), % at 5 µM. 0.36% of 360,000 active. KKLEB CF airway cells viability, ATPlite luminescence, overnight; hits give low values; cells stimulated with P. aeruginosa culture filtrate;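 active = corrected activity change at or below -50% at 5 µM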
CF NFkB conf = confirmation of cystic fibrosis induced NF-kB inhibitors. 64% of 1,300 active. KKLEB CF airway cells, PAF-induced NF-kB-GFP fluorescence, overnight. AID 602472. shares compounds with CF NFkB block. inhibition, % at 5 µM; in the data active = inhibition above about 40%;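 also: stimulus PAF is a Pseudomonas aeruginosa filtrate and not platelet activating factor; plate controls were DMSO wells with stimulus for no effect and unstimulated DMSO wells for full effect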
Active calls of the source: *. An excerpt weighted towards active compounds, which were near 2.8% of everything screened.

COc1cc(C(=O)NNC(=O)CCOc2cccc(Br)c2)cc(OC)c1OC was read as Peg3 prom inh 0, MITF TRPM1 inh -3, CF NFkB block -24, HIF-2a block 23, Beta2AR agonist -6 and KKLEB tox -3.
Cc1ccnc(Nc2nc(-c3sc(C)nc3C)cs2)c1 was read as Peg3 prom inh 4, MITF TRPM1 inh 12, CF NFkB block 55*, HIF-2a block -396, Beta2AR agonist 7, KKLEB tox -17 and CF NFkB conf 91*.
`CCCNC(=O)C1(C)CCCN(C(=O)c2cc(F)cc(F)c2)C1` (stereo not drawn) gave Peg3 prom inh 6, CF NFkB block -16, HIF-2a block 19 and KKLEB tox -8.
For O=C(Nc1ccc([N+](=O)[O-])cc1)Nc1ccc(Cl)cc1F the results were Peg3 prom inh -51, MITF TRPM1 inh -7, CF NFkB block 52*, HIF-2a block -112, Beta2AR agonist 6, KKLEB tox -31 and CF NFkB conf 46*.
Oc1cc2c(cc1C(c1ccc(Br)cc1)N1CCCC1)OCO2 (stereo not drawn) was read as Peg3 prom inh 6, MITF TRPM1 inh -4, CF NFkB block 53*, HIF-2a block 10, Beta2AR agonist 13, KKLEB tox -21 and CF NFkB conf 33.
C[C@@H]1C[C@H]2[C@@H]3CCC4=CC(=O)C=C[C@]4(C)[C@@]3(F)[C@@H](O)C[C@]2(C)[C@@]1(O)C(=O)CO was read as Peg3 prom inh -7, MITF TRPM1 inh -27, CF NFkB block 71*, HIF-2a block 35, Beta2AR agonist 4, KKLEB tox 13 and CF NFkB conf 21.
COc1ccc(C2C(C#N)=C(C)NC3=C2C(=O)c2ccccc23)cc1 (stereo not drawn) was read as Peg3 prom inh 20, MITF TRPM1 inh -3, CF NFkB block -34, HIF-2a block 23, Beta2AR agonist -6 and KKLEB tox 4.
For O=C(NCc1ccc(Cl)c(Cl)c1)c1cc(C2CCCCN2C(=O)c2ccccn2)on1 (stereo not drawn) the results were Peg3 prom inh -3, CF NFkB block -22, HIF-2a block 21 and KKLEB tox 8.
`COc1cc(-c2nnc(NC(=O)CCS(=O)(=O)c3ccc(F)cc3)o2)cc(OC)c1OC` gave Peg3 prom inh -10, MITF TRPM1 inh 2, CF NFkB block 54*, HIF-2a block -3, Beta2AR agonist 11, KKLEB tox -30 and CF NFkB conf 34.
`COCCN(C(=O)COC(=O)C1CC(=O)N(c2ccc(C)cc2)C1)c1c(N)n(Cc2ccccc2)c(=O)[nH]c1=O` (stereo not drawn) gave Peg3 prom inh -5, CF NFkB block -37, HIF-2a block -12 and KKLEB tox 16.
Screening CC(=O)Nc1ccc(NC2=CC(=O)c3ccccc3C2=O)cc1 returned Peg3 prom inh -188, MITF TRPM1 inh 42, CF NFkB block -3, HIF-2a block -159, Beta2AR agonist -12 and KKLEB tox 1.
For COc1ccc(-c2cc(C(=O)NCc3ccc(F)cc3)[nH]n2)c(C)c1 the results were Peg3 prom inh -9, CF NFkB block 0, HIF-2a block -11 and KKLEB tox -20.
For COc1ccc(-c2nc(N3CCOCC3)nc3n[nH]c(N)c23)cc1 the results were Peg3 prom inh 22, MITF TRPM1 inh 24, CF NFkB block 69*, HIF-2a block 29, Beta2AR agonist 1, KKLEB tox -26 and CF NFkB conf 56*.
Screening COc1ccc(S(=O)(=O)N(C(C)=O)c2ccc(OC(C)=O)c3ccccc23)cc1[N+](=O)[O-] returned Peg3 prom inh 17, MITF TRPM1 inh 71*, CF NFkB block 79*, HIF-2a block 14, Beta2AR agonist 11, KKLEB tox -17 and CF NFkB conf 102*.
Screening CCCCCCCCN1C(=O)[C@H](CC(=O)NCc2cccc(C(F)(F)F)c2)C[C@@]2(C(=O)OC)CC(C)(C)CC=C12 returned HIF-2a block 9.
For CCOC(=O)/C(=C\c1cccc(O)c1)c1nc2sc(C)c(C)c2c(=O)[nH]1 the results were Peg3 prom inh 115*, MITF TRPM1 inh 25, CF NFkB block 74*, HIF-2a block 95*, Beta2AR agonist 12, KKLEB tox -26 and CF NFkB conf -97.

Compound activity from PubChem.
